Experimental data from the supplement of paper PMC6555819.

The sequences below were run on PPARg:RXRa 30nM:10nM, anti-RXR (NR concentration 30 nM, RXRa partner concentration 10 nM) (assay: PBM binding z-score (relative to random genomic background probes); higher = stronger binding; sequences stand for … in GC…GCGATTGACAGCGTAGAATGAAGG).
In short: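 The probes on custom Agilent 4×180K protein-binding microarrays were double-stranded, with 34-nt variable regions bearing direct-repeat seeds, single-nucleotide variants, half-site ablations and random human genomic background sequences. Incubation lasted 1 h with ligand-free nuclear receptor dimers in PBS pH 7.4, 2% milk, 0.02% Triton X-100, 1 mM DTT, 0.2 mg/mL BSA and 0.4 mg/ml salmon testes DNA. Antibodies against each partner (one per run) detected bound dimers, and fluorescence scans were regression-normalized. Binding z-scores take the random background probes as reference.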

| Sequence | PBM binding z-score |
| --- | --- |
| TTACCAACGTGAAAGGTCGTTGATGCACGCCTTG | 2.49 |
| CCTACTGCGCCACGAAAGGTCATTGATTCAGTGA | 0.979 |
| TCATATAGGTAAACGTGAAAGTCGAACGATATGA | 3.42 |
| GGAACGAGGGCAAAGTTGATAGCATCTGTCGACG | 5.84 |
| CCTAGCAGGCCAATCTGGGTGACTCAAGGCTTGA | -0.938 |
| TCTGCTGGGTCAGTTGGTCAGCTAACGAGCTGCC | 1.09 |
| CCTACTAGGTCATGGTCAGCTAATCTACAGTATG | 3.38 |
| TCTGTTAGTTGAAGGGCAACCGACGAGTCCGTTT | 3.09 |
| TCGGCTAGGTCAACGATGGTCAGCTAATCTGCTA | 1.62 |
| AGAATGAGGTTAATAAGATCAGGGAATTGCGGTC | 0.516 |
| AGAACGAGGGCAATGAGTTGATAGTACGGGTGGC | 0.0705 |
| AGTCAAAGTTCATCTAGGGAACGTAAGATATGCT | 3.44 |
| ATAACGAGGGCACGCTGAGTTGATAGCAGAGTAG | 0.803 |
| ATCTGTAGGTAACCAAGTTCAGTGAATGCCGAAC | 0.0596 |
| AGAACGAGGGCACGCTGAGTTGAGAGCAGAGTAG | 0.0205 |
| CTCGAAAGGTCGTGCTGAGGTGAGTATACCAAAC | 1.23 |
| CAAACTAGGTCCAGAGGTCAAAGTCCGCTTCCCG | 4.37 |
| CGTCCAAGGTCAAAGGTCAGTGACGAGATGACGG | 8.03 |
| GGAACGAGGGCAAAGTTGATAGAATCTGTCGACG | 6.22 |
| TCTTGTAGATCAATAGAGGATAAGAAAGTGCGCT | 2.75 |

| Sequence | PBM binding z-score |
| --- | --- |
| CGAACCAGGTCAAGGACAGTGAATCTCCGCACGC | 1.28 |
| CCGGCTAGGTCATGGTCAGCTAATCTACAGTATG | 0.212 |
| ATACCAAGGTGCTCGTGAGGTCGTTGATACTAAC | -0.413 |
| CCAACTAGGTCAAGGACAGTGAATCTCCGCACGC | 3.19 |
| GTAACGAGGGCAAGTTGATAGCAGAGTTTGATGG | 0.279 |
| TCTGCTAGGTCAGTTGGACAGCTAACGAGCTGCC | 1.23 |
| AGTCAAAGCTCAGGACGAGGTAACGTAAAGCACG | -0.133 |
| ACGTACGGGTCAACGAGGTTATAGCACGCGTATA | 1.55 |
| CCTTACGGGTCACTGACAGGTTAGAGCATTTGGA | 1.58 |
| CGAACTAGGTCATCCAGGACAGTCAATACATTGA | 3.94 |
| CAAACTAGGCCAAAGGTCAAAGTCGAGCCAACCA | 11 |
| CGTCCAAGGTCAATGTCAGTGAAAGAGACTCGAA | 1.3 |
| TCTATTACTTGAAGGGCAACCGACGAGTCCGTTT | 3.96 |
| TCTTGTAGATCAACAGGAGGTTAAGAACGATCGA | 2.75 |
| TCATATAGGTAAATGCTAGGTGAAAGTCCGATCT | 3.65 |
| TCTAGTTGGTCACGGAGGTCACACAAGACGGGTA | 3.51 |
| CGAACTAGGTCATCCAAGACAGTGAATACATTGA | 4.23 |
| TCTTATAGATCAACAGGAGGTTAAGAAAGATCGA | 3.48 |
| CGAACTAGGTCAGAACAGGAAAGTGAAGGATGAT | 1.92 |
| ATATGTAGGTTATCGCGTCATTCAGTTTGCGCAT | 1.41 |
